“And” between values parts separate entries of the source, which are not always exact repeats. Identical values can stand only once. Results filed as inconclusive are left out. The source holds several records for some structures; these can differ, active in one and inactive in another. The source made the active and inactive calls. Unless noted, the call rests on the fitted dose curve.
Key:
[1] = qHTS assay to identify small molecule agonists of the sonic hedgehog signaling (Shh) pathway (AID 1259368);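 further: NIH/3T3-derived 3T3Gli1-Luc cells carrying a stable Gli1-driven firefly luciferase reporter; series mostly up to about 92 µM; nearly all actives have a fitted effect of over 15% in size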
Summary of the method: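 Cells of a mouse NIH/3T3 clone stably expressing luciferase under the Gli1 transcriptional response element are exposed to test chemicals for 24 hr at 37 C. Pathway activation is detected as a rise in luminescence.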

[2] = qHTS assay to identify small molecule antagonists of the sonic hedgehog signaling (Shh) pathway (AID 1259369); further: nearly all actives have a fitted effect of over 45% in size; further: potency means the concentration at half of the fitted maximal effect
Summary of the method: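 Cells are plated and held 4hr at 37 C, compounds (DMSO) are pinned in, conditioned medium is added to stimulate the pathway, and after 24hr luciferase reagent is added for 30min before luminescence is read.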

[3] = target: Estrogen receptor beta (Homo sapiens) (UniProt Q92731); assay: qHTS assay to identify small molecule agonists of the estrogen receptor beta (ER-beta) signaling pathway (AID 1259377; active means well fitted activation curve with a large enough effect in the signal ratio in the repeat runs, not every such curve was filed as active; the % refers to the signal ratio; further: potency means the concentration at half of the fitted maximal effect)
Chain of Estrogen receptor beta (Homo sapiens) (Q92731 whole entry, looked up): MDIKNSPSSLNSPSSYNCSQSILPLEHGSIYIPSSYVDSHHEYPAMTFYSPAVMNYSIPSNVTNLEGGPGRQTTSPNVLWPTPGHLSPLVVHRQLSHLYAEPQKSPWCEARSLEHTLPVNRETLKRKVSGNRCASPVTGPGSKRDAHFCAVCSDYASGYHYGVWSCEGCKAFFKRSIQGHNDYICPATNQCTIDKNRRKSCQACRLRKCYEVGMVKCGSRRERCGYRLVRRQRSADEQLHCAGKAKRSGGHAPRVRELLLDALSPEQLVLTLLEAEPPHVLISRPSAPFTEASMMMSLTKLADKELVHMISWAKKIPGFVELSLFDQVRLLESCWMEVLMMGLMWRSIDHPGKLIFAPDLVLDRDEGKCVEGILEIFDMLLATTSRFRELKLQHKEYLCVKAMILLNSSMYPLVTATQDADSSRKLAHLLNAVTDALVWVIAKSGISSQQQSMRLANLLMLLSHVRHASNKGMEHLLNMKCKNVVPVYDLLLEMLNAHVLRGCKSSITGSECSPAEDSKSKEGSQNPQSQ
Summary of the method: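 Screening used GripTite ER-beta-UAS-bla cells held in 2% charcoal-stripped FBS medium. After overnight (16 hr) compound incubation at 37C, beta-lactamase activity was detected with a FRET substrate by fluorescence.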

[4] = target: Estrogen receptor beta (Homo sapiens) (UniProt Q92731); assay: qHTS assay to identify small molecule antagonists of the estrogen receptor beta (ER-beta) signaling pathway (AID 1259378; active means well fitted inhibition curve with a large enough effect in the signal ratio in the repeat runs, not every such curve was filed as active; the % refers to the signal ratio)
Summary of the method: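 Antagonist mode: compounds added to beta-lactamase reporter HEK293T ER-beta-UAS cells stimulated with E2 (1nM final), 16 hr at 37C. LiveBLAzer B/G FRET substrate, 2 hours room temperature, fluorescence read-out.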

[5] = qHTS assay to identify small molecule agonists of the androgen receptor (AR) signaling pathway in the presence of an antagonist - cell viability counter screen (AID 1259379; active means well fitted curve in the direction sought with a large enough effect in the repeat runs; an effect the other way counts as inactive or inconclusive;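 further: MDA-kb2 human breast cancer cells carrying an MMTV luciferase reporter; series mostly up to about 92 µM; nearly all actives have a fitted effect of over 25% in size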)
Summary of the method: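 Cytotoxicity is assessed by CellTiter-Fluor in MDA-kb2 cells carrying an MMTV-driven luciferase reporter. Cells receive 3.0uM nilutamide plus compounds at 15 concentrations and incubate 16 hr at 37C without CO2 before fluorescence reading.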

[6] = qHTS assay to identify small molecule agonists of the estrogen receptor beta (ER-beta) signaling pathway - cell viability counter screen (AID 1259380; active means well fitted curve in the direction sought with a large enough effect in the repeat runs; an effect the other way counts as inactive or inconclusive; further: nearly all actives have a fitted effect of over 30% in size; further: potency means the concentration at half of the fitted maximal effect)
Summary of the method: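 Cytotoxicity is measured in parallel with the reporter screen: after 16 hr compound exposure at 37C and a 2 hr LiveBLAzer step, CellTiter-Glo is added to the same ER-beta-UAS-bla HEK293T wells and luminescence read after 30 min.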

[7] = qHTS assay to identify small molecule antagonists of the estrogen receptor beta (ER-beta) signaling pathway - cell viability counter screen (AID 1259382; active means well fitted curve in the direction sought with a large enough effect in the repeat runs; an effect the other way counts as inactive or inconclusive;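 further: HEK293T cells carrying ER-beta-UAS-bla reporter stimulated with estradiol; series mostly up to about 92 µM; nearly all actives have a fitted effect of over 55% in size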)
Summary of the method: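 Cytotoxicity counter screen multiplexed with the beta-lactamase antagonist assay: GripTite HEK293T ER-beta-bla cells were treated 16 hr with test chemicals in the presence of 1nM 17-beta-estradiol, and viability was measured by CellTiter-Glo.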

[8] = target: Estrogen receptor (Homo sapiens) (UniProt P03372); assay: qHTS assay to identify small molecule agonists of the estrogen receptor alpha (ER-alpha) signaling pathway in the presence of an antagonist (AID 1259383); further: nearly all actives have a fitted effect of over 15% in size; further: potency means the concentration at half of the fitted maximal effect; on activation: top concentration of the series differs between compounds
Chain of Estrogen receptor (Homo sapiens) (P03372 whole entry, looked up): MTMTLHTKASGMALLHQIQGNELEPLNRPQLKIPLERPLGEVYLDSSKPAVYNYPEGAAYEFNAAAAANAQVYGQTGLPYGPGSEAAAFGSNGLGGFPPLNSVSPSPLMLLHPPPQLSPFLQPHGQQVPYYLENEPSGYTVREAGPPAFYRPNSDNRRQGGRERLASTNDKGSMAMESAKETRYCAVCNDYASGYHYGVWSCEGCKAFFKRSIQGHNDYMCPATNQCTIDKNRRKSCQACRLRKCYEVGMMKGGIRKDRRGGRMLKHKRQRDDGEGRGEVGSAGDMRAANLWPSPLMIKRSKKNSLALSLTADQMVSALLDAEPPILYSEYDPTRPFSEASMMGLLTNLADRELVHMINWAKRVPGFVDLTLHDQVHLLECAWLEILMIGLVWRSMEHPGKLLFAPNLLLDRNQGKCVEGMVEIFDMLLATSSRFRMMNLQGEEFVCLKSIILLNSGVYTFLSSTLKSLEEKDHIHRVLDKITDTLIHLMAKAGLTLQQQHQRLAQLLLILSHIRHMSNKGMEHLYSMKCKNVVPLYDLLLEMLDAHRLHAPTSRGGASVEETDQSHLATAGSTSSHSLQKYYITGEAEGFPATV
Summary of the method: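 Agonist-mode confirmation in the presence of the ER antagonist ICI-182,780 at 10.0nM final. Breast-derived VM7Luc4E2 reporter cells were exposed to compounds for 22hr, and ERE-driven luciferase was quantified by luminescence.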

[9] = qHTS assay to identify small molecule agonists or antagonists of the thyroid stimulating hormone receptor (TSHR) signaling pathway - wild type cell line counter screen (AID 1259384)
Summary of the method: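 Counter screen in untransfected Hek293: compounds (15-point titration, triplicate) plus phosphodiesterase inhibitor Ro20-1724 added after 18 h plating; 30 min RT. Intracellular cAMP via competitive d2/cryptate immunoassay, 1 h incubation.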

[10] = target: Thyrotropin receptor (Homo sapiens) (UniProt P16473); assay: qHTS assay to identify small molecule antagonists of the thyroid stimulating hormone receptor (TSHR) signaling pathway (AID 1259385); further: nearly all actives have a fitted effect of over 20% in size
Chain of Thyrotropin receptor (Homo sapiens) (P16473 whole entry, looked up): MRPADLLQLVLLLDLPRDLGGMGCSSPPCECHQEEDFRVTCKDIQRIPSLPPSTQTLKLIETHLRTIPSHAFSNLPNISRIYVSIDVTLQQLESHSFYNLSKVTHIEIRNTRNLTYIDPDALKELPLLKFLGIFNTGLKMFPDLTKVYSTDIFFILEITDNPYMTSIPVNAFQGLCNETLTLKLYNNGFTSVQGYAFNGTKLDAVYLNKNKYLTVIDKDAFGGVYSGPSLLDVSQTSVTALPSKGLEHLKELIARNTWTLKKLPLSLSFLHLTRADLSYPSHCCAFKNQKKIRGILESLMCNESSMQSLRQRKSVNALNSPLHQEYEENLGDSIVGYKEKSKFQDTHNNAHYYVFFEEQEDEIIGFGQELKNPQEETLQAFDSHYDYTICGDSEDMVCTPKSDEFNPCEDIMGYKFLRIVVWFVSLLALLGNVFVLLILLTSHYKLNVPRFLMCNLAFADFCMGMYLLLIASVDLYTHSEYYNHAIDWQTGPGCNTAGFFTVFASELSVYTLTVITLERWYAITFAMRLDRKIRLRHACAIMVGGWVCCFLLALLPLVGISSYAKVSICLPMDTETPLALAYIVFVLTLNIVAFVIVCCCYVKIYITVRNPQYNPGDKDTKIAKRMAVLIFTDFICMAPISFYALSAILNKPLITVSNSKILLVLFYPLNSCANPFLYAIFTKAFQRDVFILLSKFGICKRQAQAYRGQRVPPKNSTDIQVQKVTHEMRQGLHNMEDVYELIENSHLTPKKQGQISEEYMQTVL
Summary of the method: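 Antagonist mode: compound-treated TSHR-expressing HEK293 cells were stimulated with 1.5 ng/mL TSH (final) in presence of Ro20-1724 for 30 min at RT. HTRF cAMP detection after 1 h; each compound tested at 15 concentrations, triplicate.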

[11] = qHTS assay to identify small molecule agonists of the estrogen receptor alpha (ER-alpha) signaling pathway in the presence of an antagonist - cell viability counter screen (AID 1259386; active means well fitted curve in the direction sought with a large enough effect in the repeat runs; an effect the other way counts as inactive or inconclusive;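 further: series mostly up to about 92 µM; cells exposed to compounds for 22 h at 37 °C before the viability read; nearly all actives have a fitted effect of over 30% in size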)
Summary of the method: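 Cytotoxicity was measured in parallel with the ERE-luciferase agonist screen, in the same wells. The cells were VM7Luc4E2, which endogenously express ER-alpha, and treatment was with compounds plus 10.0nM ICI-182,780 for 22hr.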

[12] = target: Progesterone receptor (Homo sapiens) (UniProt P06401); assay: qHTS assay to identify small molecule agonists of the progesterone receptor (PR) signaling pathway (AID 1346784); further: nearly all actives have a fitted effect of over 30% in size
Chain of Progesterone receptor (Homo sapiens) (P06401 whole entry, looked up): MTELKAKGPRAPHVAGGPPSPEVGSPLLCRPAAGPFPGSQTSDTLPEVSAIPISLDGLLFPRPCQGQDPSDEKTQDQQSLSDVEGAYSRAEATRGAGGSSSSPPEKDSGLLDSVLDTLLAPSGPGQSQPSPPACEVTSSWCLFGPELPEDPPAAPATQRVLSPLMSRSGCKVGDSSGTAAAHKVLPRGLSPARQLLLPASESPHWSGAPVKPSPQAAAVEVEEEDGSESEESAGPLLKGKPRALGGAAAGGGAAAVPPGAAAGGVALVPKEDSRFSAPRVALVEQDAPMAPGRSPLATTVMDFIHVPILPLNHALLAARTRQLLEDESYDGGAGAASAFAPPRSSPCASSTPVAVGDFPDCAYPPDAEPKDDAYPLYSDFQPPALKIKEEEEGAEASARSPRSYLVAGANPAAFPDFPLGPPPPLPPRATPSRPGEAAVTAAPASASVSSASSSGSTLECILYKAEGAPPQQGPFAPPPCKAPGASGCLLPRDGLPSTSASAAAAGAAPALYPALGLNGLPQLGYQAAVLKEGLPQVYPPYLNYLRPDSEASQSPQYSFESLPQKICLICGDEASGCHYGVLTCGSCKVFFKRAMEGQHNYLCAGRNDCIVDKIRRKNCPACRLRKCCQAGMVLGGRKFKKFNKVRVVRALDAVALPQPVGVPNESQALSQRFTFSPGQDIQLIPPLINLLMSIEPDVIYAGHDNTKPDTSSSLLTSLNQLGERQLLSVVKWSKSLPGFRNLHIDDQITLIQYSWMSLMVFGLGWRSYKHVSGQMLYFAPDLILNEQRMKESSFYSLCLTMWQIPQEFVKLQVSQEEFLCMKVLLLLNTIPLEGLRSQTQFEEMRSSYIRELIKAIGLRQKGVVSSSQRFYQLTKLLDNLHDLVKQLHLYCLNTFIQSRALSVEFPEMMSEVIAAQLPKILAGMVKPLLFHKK
Summary of the method: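 Seed PR-UAS-bla HEK 293T cells (2% charcoal-stripped FBS), incubate 6 hr at 37C; add compounds in DMSO, 16 hr at 37C; add LiveBLAzer B/G substrate, 2 hr RT; read fluorescence intensity.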

[13] = target: Progesterone receptor (Homo sapiens) (UniProt P06401); assay: qHTS assay to identify small molecule antagonists of the progesterone receptor (PR) signaling pathway (AID 1346795; active means well fitted inhibition curve with a large enough effect in the signal ratio in the repeat runs, not every such curve was filed as active; the % refers to the signal ratio; further: potency means the concentration at half of the fitted maximal effect)
Summary of the method: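 Screening used a GripTite HEK293T line with PR-responsive UAS-beta-lactamase. Cells were challenged with compound in the presence of 1 nM R5020 final for 16 hr at 37C; B/G FRET substrate, 2 hr room temperature, fluorescence.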

[14] = qHTS assay to identify small molecule antagonists of the progesterone receptor (PR) signaling pathway - cell viability counter screen (AID 1346798; active means well fitted curve in the direction sought with a large enough effect in the repeat runs; an effect the other way counts as inactive or inconclusive; further: series mostly up to about 92 µM; nearly all actives have a fitted effect of over 50% in size)
Summary of the method: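 Measures cytotoxicity in parallel with the PR antagonist reporter read: HEK293T PR-UAS-bla cells get compound and R5020 for 16 hr, and remaining viable cells are quantified by CellTiter-Glo luminescence.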

[15] = qHTS assay to identify small molecule agonists of the progesterone receptor (PR) signaling pathway - cell viability counter screen (AID 1346799); further: nearly all actives have a fitted effect of over 45% in size
Summary of the method: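 Using the same plates as the PR reporter screen, HEK293T PR-UAS-bla cells received compounds for 16 hr at 37C and were then lysed with CellTiter-Glo; luminescence was read 30 min later at room temperature.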

[16] = qHTS assay to identify small molecule antagonists of the TGF-beta/Smad signaling pathway - cell viability counter screen (AID 1346824; active means well fitted curve in the direction sought with a large enough effect in the repeat runs; an effect the other way counts as inactive or inconclusive; further: nearly all actives have a fitted effect of over 50% in size)
Summary of the method: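 Cytotoxicity counter-screen run in the same wells as the beta-lactamase Smad reporter read: CellTiter-Glo luminescence after 30 min at room temperature. HEK 293T SBE-bla cells had 5 hr compound exposure at 37 C with TGF-beta1 (0.25 ng/mL stock).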

[17] = qHTS assay to identify small molecule agonists of the TGF-beta/Smad signaling pathway - cell viability counter screen (AID 1346829; active means well fitted curve in the direction sought with a large enough effect in the repeat runs; an effect the other way counts as inactive or inconclusive; further: top concentration of the series differs between compounds; nearly all actives have a fitted effect of over 45% in size)
Summary of the method: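 HEK 293T SBE-bla line, 5 hr compound exposure at 37 C, multiplexed CellTiter-Glo viability read by luminescence.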

[18] = qHTS assay to identify small molecule agonists of the TGF-beta/Smad signaling pathway (AID 1346859; active means well fitted activation curve with a large enough effect in the signal ratio in the repeat runs, not every such curve was filed as active; the % refers to the signal ratio; further: series mostly up to about 77 µM)
Summary of the method: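 Beta-lactamase reporter activity downstream of Smad binding elements was measured in stably transfected HEK 293T cells; compounds were incubated for 5 hr, substrate for 2 hr at room temperature.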

[19] = target: Thyrotropin-releasing hormone receptor (Homo sapiens) (UniProt P34981); assay: qHTS assay to identify small molecule antagonists of the thyrotropin-releasing hormone receptor (TRHR) signaling pathway (AID 1346877; active means well fitted inhibition curve with a large enough effect in the repeat runs, not every such curve was filed as active; further: series mostly up to about 51 µM)
Chain of Thyrotropin-releasing hormone receptor (Homo sapiens) (P34981 whole entry, looked up): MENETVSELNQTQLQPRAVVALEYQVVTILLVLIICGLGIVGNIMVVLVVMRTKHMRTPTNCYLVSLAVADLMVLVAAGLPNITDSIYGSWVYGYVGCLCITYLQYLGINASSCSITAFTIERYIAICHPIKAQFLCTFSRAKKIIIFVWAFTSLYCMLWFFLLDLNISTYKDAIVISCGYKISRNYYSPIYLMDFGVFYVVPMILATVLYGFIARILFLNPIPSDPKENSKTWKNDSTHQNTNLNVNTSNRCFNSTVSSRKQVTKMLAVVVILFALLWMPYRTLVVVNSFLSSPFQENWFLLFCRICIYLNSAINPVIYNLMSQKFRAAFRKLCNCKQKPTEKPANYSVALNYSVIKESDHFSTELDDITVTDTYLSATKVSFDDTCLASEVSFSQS
Summary of the method: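 Antagonism is measured as suppression of the calcium response to 1 nM TRH in TRHR-HEK293 cells that have been dye-loaded for 2 h at 37 °C after overnight plating. Each compound is tested at 15 concentrations in triplicate.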

[20] = target: Androgen receptor (Homo sapiens) (UniProt P10275); assay: qHTS assay to identify small molecule agonists of the androgen receptor (AR) signaling pathway in the presence of an antagonist (AID 1259381); further: nearly all actives have a fitted effect of over 15% in size
Chain of Androgen receptor (Homo sapiens) (P10275 whole entry, looked up): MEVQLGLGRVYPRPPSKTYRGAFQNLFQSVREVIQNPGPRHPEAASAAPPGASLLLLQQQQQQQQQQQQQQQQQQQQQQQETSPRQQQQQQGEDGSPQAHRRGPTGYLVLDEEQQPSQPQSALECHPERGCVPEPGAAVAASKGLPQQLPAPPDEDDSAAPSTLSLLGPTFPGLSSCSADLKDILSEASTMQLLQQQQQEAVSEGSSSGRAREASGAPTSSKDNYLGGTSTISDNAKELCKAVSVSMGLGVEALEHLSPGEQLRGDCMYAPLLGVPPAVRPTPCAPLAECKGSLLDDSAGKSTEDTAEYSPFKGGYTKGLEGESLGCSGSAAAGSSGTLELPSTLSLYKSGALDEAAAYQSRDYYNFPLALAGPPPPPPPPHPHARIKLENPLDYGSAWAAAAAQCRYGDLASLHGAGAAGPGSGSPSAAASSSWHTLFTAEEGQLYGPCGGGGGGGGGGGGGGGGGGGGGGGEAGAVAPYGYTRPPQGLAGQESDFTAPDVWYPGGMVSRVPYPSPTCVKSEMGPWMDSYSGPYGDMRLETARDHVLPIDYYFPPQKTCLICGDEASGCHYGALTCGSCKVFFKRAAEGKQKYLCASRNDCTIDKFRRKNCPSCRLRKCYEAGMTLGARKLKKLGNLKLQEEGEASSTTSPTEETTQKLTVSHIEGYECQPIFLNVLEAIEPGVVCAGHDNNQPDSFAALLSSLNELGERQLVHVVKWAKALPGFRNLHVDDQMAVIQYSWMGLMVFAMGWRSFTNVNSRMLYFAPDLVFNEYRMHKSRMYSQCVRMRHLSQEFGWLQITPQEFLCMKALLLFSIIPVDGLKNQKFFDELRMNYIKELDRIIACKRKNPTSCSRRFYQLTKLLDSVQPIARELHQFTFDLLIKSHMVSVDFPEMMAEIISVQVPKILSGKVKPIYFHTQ
Summary of the method: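 Agonist-mode confirmation screen: human MDA-kb2 cells stably expressing luciferase under an MMTV promoter bearing AR and GR response elements, co-treated with 3.0uM nilutamide (final). Luminescence measured after 16hr compound incubation.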

Measured: Potency

CN(C)c1ccc(O)c2c1C[C@H]1C[C@H]3[C@H](N(C)C)C(=O)C(C(N)=O)=C(O)[C@@]3(O)C(=O)C1=C2O
inactive and 2.66 µM (active): [8]
86.3 µM (active) and inactive: [6]
not listed: [19] | [20]
inactive: all other assays above

CCOC(=O)n1ccn(C)c1=S
not listed: [16] | [19] | [20]
inactive: all other assays above

CC(CCl)OP(=O)(OC(C)CCl)OC(C)CCl (stereo not given)
active: [13] 54.6 µM
not listed: [9] | [14] | [20]
inactive: all other assays above

OCc1ccccc1
inactive: all assays above

CN/C(=C\[N+](=O)[O-])NCCSCc1csc(CN(C)C)n1
not listed: [8]
inactive: all other assays above

Cc1ccc(S(=O)(=O)N=C=O)cc1
6 µM (active) and inactive: [2]
not listed: [9] | [16] | [20]
inactive: all other assays above

CCc1ccccc1CC
not listed: [14] | [19] | [20]
inactive: all other assays above

C=CC(C)CCCC(C)(C)O (stereo not given)
54.4 µM (active) and inactive: [3]
not listed: [9] | [14] | [19] | [20]
inactive: all other assays above

COc1ccc(N)c(C)c1
not listed: [14] | [19] | [20]
inactive: all other assays above

CC(=O)Oc1ccc(C)cc1
not listed: [9] | [10] | [14]
inactive: all other assays above

Nc1ccc(Cl)c(N)c1
not listed: [9] | [19] | [20]
inactive: all other assays above

CC(C)CC(C)O (stereo not given)
not listed: [16] | [19] | [20]
inactive: all other assays above

CCNC(=S)NCC
not listed: [20]
inactive: all other assays above

O=C(O)Cn1c(=O)n(Cc2ccc(Br)cc2F)c(=O)c2ccc(Cl)cc21
not listed: [16] | [19]
inactive: all other assays above

C=C(C)C(=O)OCC(C)C
619 nM (active) and inactive: [2]
not listed: [9] | [20]
inactive: all other assays above

CCNc1ccccc1
not listed: [8] | [9] | [14] | [16] | [19]
inactive: all other assays above

c1ccc2c(c1)Cc1ccccc1-2
not listed: [9] | [14] | [19] | [20]
inactive: all other assays above

From PubChem BioAssay (Tox21)
